Screening data: PubChem, National Center for Advancing Translational Sciences (NCATS)
TRPV1 agonist – activates the human vanilloid receptor TRPV1; AID 540275; Q8NER1; 0.19% of 320,000 active; activation, % at 8.33 µM; TRPV1-expressing cells, Fluo-8 calcium influx, agonist mode; in the data active = activation above about 80%; inconclusive = between about 30% and that limit; note: 0% is about no effect
Target sequence (Q8NER1 whole entry, looked up): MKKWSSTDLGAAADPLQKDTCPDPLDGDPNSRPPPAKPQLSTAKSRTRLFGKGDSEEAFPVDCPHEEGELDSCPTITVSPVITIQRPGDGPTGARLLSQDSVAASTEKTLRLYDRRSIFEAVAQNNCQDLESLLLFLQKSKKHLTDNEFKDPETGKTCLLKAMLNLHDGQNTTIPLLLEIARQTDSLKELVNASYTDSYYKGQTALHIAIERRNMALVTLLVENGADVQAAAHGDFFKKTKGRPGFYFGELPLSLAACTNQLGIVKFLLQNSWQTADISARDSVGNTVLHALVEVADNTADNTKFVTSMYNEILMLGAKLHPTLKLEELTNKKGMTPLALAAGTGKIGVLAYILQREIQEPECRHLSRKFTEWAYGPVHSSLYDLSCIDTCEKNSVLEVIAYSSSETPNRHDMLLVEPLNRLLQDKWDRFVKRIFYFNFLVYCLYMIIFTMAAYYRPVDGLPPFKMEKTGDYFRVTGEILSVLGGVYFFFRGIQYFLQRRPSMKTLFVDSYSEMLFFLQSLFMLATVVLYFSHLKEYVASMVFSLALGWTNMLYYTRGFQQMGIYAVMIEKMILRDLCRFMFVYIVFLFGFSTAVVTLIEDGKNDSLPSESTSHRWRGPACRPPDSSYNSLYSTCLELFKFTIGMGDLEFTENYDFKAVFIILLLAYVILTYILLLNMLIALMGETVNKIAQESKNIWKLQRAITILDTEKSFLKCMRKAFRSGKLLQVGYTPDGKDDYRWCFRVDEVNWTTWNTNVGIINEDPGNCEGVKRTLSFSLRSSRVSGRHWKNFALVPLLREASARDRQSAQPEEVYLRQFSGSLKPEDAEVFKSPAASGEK
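Cells expressing TRPV1 were dye-loaded with Fluo-8 and read kinetically: 10 s baseline, 3 min after compound (agonist portion), then 2 min after EC20 capsaicin (allosteric enhancer portion). Calcium-bound dye fluorescence at 480/520 nm.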
KCNH2 3.1 inh – inhibitors of human KCNH2 3.1 potassium channel isoform. U2OS KCNH2 3.1, thallium flux FluxOr; active compounds read low. activity change, % (tested at about 1.8 µM). 0.95% of 340,000 active. AID 720553;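 active = maximum activity change below -70%; inconclusive = maximum activity change from -70% to -50%; inactive = maximum activity change above -50%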;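 note: thallium influx rate constant from kinetic fluorescence after stimulation buffer; % is set by controls: 0 for no effect and ±100 for the full control effect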
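Virally transduced U2OS (3.1 isoform, 4 h infection in dark at RT) → overnight 37 C → FluxOr + Red40 in HBSS/HEPES, 45 min → stimulation buffer, 2 min kinetic read → rate constant vs DMSO controls.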
p53 reactivation – mutant p53 re-activation in reporter cells; H1299 p53-A138V BP100-luciferase reporter, luminescence, 24 h; Potency, µM (doses to about 92.2 µM), for inactives: top-dose activity change, positive = activation, most hits filed as activators; 0.063% of 320,000 active; active = well fitted activation curve with a large enough effect; inconclusive = small, poorly fitted or top-dose-only effect; inactive = no such curve, though single readings can be large or run the other way; note: potency is the fitted concentration of half-maximal effect; % of control where 0% means no effect; nearly all actives have a fitted effect of over 45% in size
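p53-null H1299 cells stably carrying temperature-sensitive p53-A138V and a BP100-luciferase reporter were pinned with compounds (4-point, 1:5 series) and held 24 hrs at 37 deg C. Luminescence was read 10 min after detection reagent.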
ClpP mod – qHTS Assay for Activators of ClpP. 1.9% of 340,000 active. ATP-dependent Clp protease proteolytic subunit (Bacillus subtilis (strain 168)), P80244. purified B. subtilis ClpP, FRET peptide cleavage, 20 min. AID 651965, 2013. Potency, µM (highest dose often 57.5 µM), for the others: top-dose activity change, negative = active; active = well fitted falling curve with a large enough effect; inconclusive = small, poorly fitted or top-dose-only effect; inactive = no such curve, though single readings can be large or run the other way; note: potency is the fitted concentration of half-maximal effect; the source files actives as falling curves though it sought activators and does not explain the sign; nearly all actives have a fitted effect of over 65% in size
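ClpP 10 microg/mL final, pH 8 Tris/KCl buffer with BSA, glycerol, Tween-20; compound pinned in; FRET-FV substrate; RT 20 min; Ex320/Em430; ΔFRET vs ADEP 5.8 microM, DMSO, no enzyme.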
KCNH2 WT inh – inhibitors of human wildtype KCNH2 potassium channel | Q12809 | U2OS, BacMam KCNH2, thallium flux FluxOr; active compounds read low | activity change, % at 1.84 µM | 0.37% of 340,000 active;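 active = maximum activity change below -70%; inconclusive = maximum activity change between -70% and -50%; inactive = maximum activity change above -50%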; note: % is set by controls: 0 for no effect and ±100 for the full control effect
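U2OS cells were transduced with wild-type KCNH2 virus (2.03 x 10^8 / mL) for 4 h at room temperature, then cultured overnight at 37 C. Thallium flux was read with FluxOr dye. Rate constants were normalized to DMSO controls.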
TRPV1 PAM – potentiators of human vanilloid receptor 1 (TRPV1); Q8NER1; TRPV1-expressing cells, Fluo-8 calcium influx, capsaicin EC20 potentiation; potentiation, % at 8.33 µM; 0.02% of 320,000 active; AID 540277; in the data active = potentiation above about 80%; inconclusive = between about 30% and that limit; note: 0% is about no effect
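Cells expressing TRPV1 were dye-loaded with Fluo-8 and read kinetically: 10 s baseline, 3 min after compound (agonist portion), then 2 min after EC20 capsaicin (allosteric enhancer portion). Calcium-bound dye fluorescence at 480/520 nm.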
* = called active by the depositor; u = inconclusive; x = no result shown. In the library only some 2.6% were active in any assay of this set; here they are far more common.

SMILES	TRPV1 agonist	KCNH2 3.1 inh	p53 reactivation	ClpP mod	KCNH2 WT inh	TRPV1 PAM
CCC1OC2(C)OC(=N)C1(C#N)C(C#N)(C#N)C2c1ccccc1 (stereo not drawn)	-0.7	2.9	-4.5%	22.4µM*	0.2	22.9
CCOC(=O)c1nnn(CC(=O)N2N=C(c3cccc4ccccc34)CC2c2ccccc2)c1C(=O)OCC (stereo not drawn)	-0.5	-7.4	-1.9%	11.2µM*	-17.6	-1.0
CCCc1cc(=O)oc2c(C)c(OCc3nn[nH]n3)ccc12	1.3	53.5	-6.7%	3.8%	-1.7	-2.1
COC(=O)CN1C(=S)N(c2ccc(Cl)cc2)C(=O)C1CC(=O)Nc1ccccc1 (stereo not drawn)	8.0	-13.5	-13.3%	12.6µM*	-1.0	-4.0
Cc1ccc2[nH]c3c(NCCN4CCOCC4)ncnc3c2c1	1.0	1.1	-0.9%	1.3%	1.7	4.0
COC(=O)C[C@H]1c2ccccc2S(=O)(=O)N1c1ccc(N(C)C)cc1	x	x	x	-0.9%	x	x
Cc1ccccc1-n1nc(CO)c(C(=O)NCCc2ccccc2)n1	x	x	x	-4.6%	x	x
OCC[C@@H]1C[C@@H](O)[C@H](O)[C@@]2(OCc3ccccc32)O1	3.8	23.1	x	-1.3%	-1.1	12.6
CC(=O)N1CCc2cc(S(=O)(=O)CCC(=O)N3CCN(c4cccc(C)c4C)CC3)ccc21	x	x	x	1.9%	x	x
Cc1ccc(CNC(=O)c2nnn(-c3cccc(C)c3)c2N)cc1	x	-107.6*	11.7%	1.3%	24.7	x
CCOc1ccccc1NC(=O)NCc1noc2ccc(C)cc12	x	x	x	0.1%	x	x
CCCOc1ccc(/C=C/C(=O)N2CCN(c3ccccn3)CC2)cc1	-0.6	12.1	1.2%	-0.8%	-0.8	-7.2
Clc1ccc(-c2nc3c4ccccc4ccn3c2CC2CCCCC2)cc1	x	x	x	-6.3%	x	x
O=C(NCCCN1CCc2ccccc2C1)Nc1ccc(Br)cc1	u	-80.3*	4.2%	-2.3%	3.8	-10.9
C[C@H](CO)N1C[C@H](C)[C@H](CN(C)C(=O)Cc2ccccc2)OCc2cnnn2CCCC1=O	x	17.9	x	-2.5%	-264.5*	x
Cc1cccc(C)c1NC(=O)C(c1ccncc1)N1CCN(CCN(C)C)CC1 (stereo not drawn)	x	x	x	-4.3%	x	x
Oc1ccc(-c2nccs2)cc1	x	-120.1*	x	x	15.7	x
O=C(CNC(=O)C1CCCCC1)OCCOc1ccccc1	x	x	x	-1.3%	x	x
Cc1ccc(C)c(Nc2nc3c(S(=O)(=O)c4ccc(C(C)C)cc4)nnn3c3ccsc23)c1	x	x	x	35.5µM*	x	x
O=S(=O)(c1ccc(Br)cc1)c1nnn2c1nc(NCc1cccs1)c1sccc12	x	x	x	28.2µM*	x	x
O=C(NCc1ccccc1)c1ccc(NC(=O)c2nsc3ccccc23)cc1	x	x	x	121.5%	x	x
CSc1nc(N2CCN(Cc3ccc4c(c3)OCO4)CC2)c2ccccc2n1	12.2	-73.3*	1.3%	-25.1%	-1.0	-1.1
CCCc1cc(=O)oc2cc(C)c3c(-c4ccccc4)coc3c12	x	x	x	20µM*	x	x
CCOC(=O)C1(CCOc2ccccc2)CCN(Cc2ccc(OCCO)cc2)CC1	6.4	-109.8*	-2.4%	-0.9%	-77.0*	-8.3
COc1ccc2nc(SCCOC(=O)Nc3ccc(Cl)cc3)nc(C)c2c1	-4.5	11.0	-14.5%	28.2µM*	8.3	-45.1
Cc1cc(C(=O)N2CCN(c3ccc(F)cc3)CC2)c2c(C)nn(-c3cccc(Cl)c3C)c2n1	x	x	x	-12.1%	x	x
CCOC(=O)Cc1c(C)nc2c(-c3ccccc3)c(C)[nH]n2c1=O	1.5	12.6	-5.3%	28.2µM*	-6.7	-9.5
COc1ccc(C(=O)Nc2ccccc2)cc1S(=O)(=O)Nc1ccc(Br)cc1	x	x	x	14.6%	x	x
